Measured values as given in PubChem BioAssay AID430 (Sanford-Burnham Center for Chemical Genomics, 2006).
Screen size: about 63,000 compounds; about 1,100 (1.7%) were called active. What follows is part of a selection rich in actives, with near analogues and random picks from the rest. Entries with a potency or affinity are not part of this list. Unmarked numbers belong to inactive results. Rule as the data show it: active = cytotoxicity above about 50%; inactive = the rest.

Assay: HPDE-C7 pancreatic duct cell viability loss – fluorescence, HTS (AID 430);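 also: cells exposed to compound for 48 hours before viability readout; 0% = vehicle and 100% = reference cytotoxic drug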
Settings: HPDE-C7 pancreatic duct cells viability, at 10 µM, hits give high values

In order of falling cytotoxicity:
1. COc1cc(CNc2ccc(C)c(C)c2)cc(OC)c1OC  46.9%
2. CCOc1ccccc1-n1nnnc1SCC(=O)Nc1cc2oc3ccccc3c2cc1OC  43.6%
3. COCCNC(=O)c1c(N)n(/N=C/c2cccs2)c2nc3ccccc3nc12  42.8%
4. CCC(C)NC(=O)c1c(N)n(/N=C/c2cccnc2)c2nc3ccccc3nc12 (stereo not drawn)  41.4%
5. COCCCNC(=O)c1c(N)n(/N=C/c2cccnc2)c2nc3ccccc3nc12  33.1%
6. O=S(=O)(c1ccc2c(c1)nc1n2CCC1)N1CCOCC1  30.9%
7. CC(C)OCCCNC(=O)c1c(N)n(/N=C/c2ccccn2)c2nc3ccccc3nc12  28.4%
8. COc1cccc(NC(=O)c2ccccc2-c2nc(-c3cccc(C)c3)no2)c1  24.8%
9. CCc1c(O)nc(SCC(=O)Nc2ccccc2)n(-c2ccccc2)c1=O  23%
10. COCCCNC(=O)c1c(N)n(/N=C/c2ccccn2)c2nc3ccccc3nc12  22%
11. O=C(CN1CCN(c2ccc(F)cc2)CC1)Nc1ccc(-n2cnnn2)cc1  16.2%
12. CC(C)CNC(=O)c1c(N)n(/N=C/c2ccccn2)c2nc3ccccc3nc12  14.8%
13. CC(C)Cc1nc(N2CCCCC2)c(C#N)c2c1CCC2  11.9%
14. O=C(Cc1cn2ccsc2n1)Nc1cccc2cnccc12  11.4%
15. CC(=O)N1CCN(S(=O)(=O)c2ccc(C)cc2)C1C(C)C (stereo not drawn)  11%
16. C=C(C)CSc1nc2nc(C)cc(C)n2n1  9.4%
17. COc1ccc(CCNC(=O)CSc2nnnn2-c2ccccc2OC)cc1OC  8%
18. CCc1nc(N2CCOCC2)c(C#N)c2c1CCCC2  7.3%
19. CC(C)CN(C#N)c1nc(N2CCOCC2)nc(N2CCOCC2)n1  6.3%
20. CCOC(=O)c1ccc(NC(=O)CN2CCN(c3ccccc3)CC2)cc1  6%
21. c1ccc(-n2nnnc2SCCCSc2nc3ccccc3s2)cc1  5.8%
22. CCOc1ccc(N2CC(C(=O)NCCc3ccc(OC)c(OC)c3)CC2=O)cc1 (stereo not drawn)  5.7%
23. CCOC(=O)c1ccc(NC(=O)N2CCc3ccccc32)cc1  5.4%
24. COc1ccc(-n2nnnc2S(=O)(=O)Cc2ccc(C(=O)O)cc2)cc1  4.8%
25. COc1ccc(NC2=NC3(CCCCC3)N=C(N)N2)cc1  4.1%
26. CCOC(=O)c1cc(-c2ccncc2)nc2c1c(C)nn2C  4%
27. CCN1CCN(CCCNC(=O)c2cc3sccc3n2CC)CC1  3.8%
28. COc1cccc(NC2=NC3(CCCCC3)N=C(N)N2)c1  3.1%
29. O=C(NCc1ccc2c(c1)OCO2)c1ccc2c(=O)n(C3CCCC3)c(=O)[nH]c2c1  2.7%
30. COc1ccccc1NC(=O)c1nnn(Cc2ccccc2)c1NC(C)=O  2.6%
31. CC(C)(C)n1nnnc1C(c1ccc(C#N)cc1)N1CCCC2(CCCCC2)C1 (stereo not drawn)  2.3%
32. COc1ccc(C(OC(=O)c2c(C)noc2C)C(=O)NC2CCCC2)cc1 (stereo not drawn)  1.7%
33. CC(=O)N1CCN=C1SCc1ccc(Br)cc1  1.6%
34. Cc1cc(Nc2cc(C)on2)n2ncnc2n1  1.6%
35. CCc1cc(=O)oc2cc(OC(C)C(=O)O)c(Cl)cc12 (stereo not drawn)  1.5%
36. CC(C)NC(=O)CN(C)S(=O)(=O)c1ccc(F)cc1  1.5%
37. O=S(=O)(c1ccc(Br)cc1)N1CCn2c(nc3ccccc32)C1  1.5%
38. Cn1cccc1Cc1nnc(SCC(=O)NCC2CCCO2)n1-c1ccc(F)cc1 (stereo not drawn)  0.9%
39. Cc1c2c(nc3nc4ccccc4n13)CC(C)(C)CC2=O  0.8%
40. CCOc1ccccc1NC(=O)CCn1c(=O)oc2ccccc21  0.7%
41. COc1ccc(Cc2nnc(SCC(=O)NCC3CCCO3)o2)cc1 (stereo not drawn)  0.6%
42. CCCCNC(=O)CS(=O)Cc1nc(-c2cccc(C)c2)oc1C (stereo not drawn)  0.4%
43. COc1ccc(OC)c(NC(=O)CCN2CCN(Cc3ccccc3)CC2)c1  0.1%
44. O=C(CCNc1n[nH]c(=O)[nH]c1=O)N1CCOCC1  -0.4%
45. COc1ccc(-n2nnnc2SCC(=O)NCCc2ccc(OC)c(OC)c2)cc1  -0.4%
46. CCOc1ccc(-c2cc(CCCC(=O)NCc3cccnc3)no2)cc1  -0.4%
47. Cc1cc(Nc2ccc3ccccc3c2)n2ncnc2n1  -0.5%
48. CCc1cccc(Nc2cc(C)nc3ncnn23)c1  -0.8%
49. Cc1ccc(C)c(Oc2nnnn2-c2ccccc2)c1  -0.9%
50. CCc1nc(N2CCCC2)c(C#N)c2c1CCCC2  -1.4%
51. COc1ccc(OC)c(S(=O)(=O)N(C)CC(=O)Nc2ccc3c(c2)OCCO3)c1  -1.4%
52. COc1ccc(C(O)CNc2ccc(C)cc2)cc1 (stereo not drawn)  -2.1%
53. O=C(CSc1nc2cc(Cl)ccc2s1)N1CCN(C(=O)c2ccco2)CC1  -2.2%
54. Cc1ccc(CC2SC(=O)NC2=O)cc1Cl (stereo not drawn)  -2.2%
55. COc1ccc(N2C(=O)CCC(C(=O)c3ccccc3)=C2C)cc1  -2.2%
56. CS(=O)(=O)N1CCC(C(=O)NCc2ccc(F)cc2Cl)CC1  -2.6%
57. Cc1oc(-c2ccccc2F)nc1CS(=O)CC(=O)NCc1cccs1 (stereo not drawn)  -2.6%
58. O=C1NC2(CCCC2)N=C1c1ccc(Cl)cc1  -2.7%
59. O=C1NC2(CCCCC2)N=C1c1ccccc1  -3%
60. CCOCc1nnc(NC(=O)CSCc2ccccc2)s1  -3.4%
61. COc1ccc(CNC(=O)C2CCNCC2)cc1  -3.8%
62. O=C(c1cccs1)N(Cc1cccc(Cl)c1)C1CCS(=O)(=O)C1 (stereo not drawn)  -4.1%
63. C(=C\CSc1nnnn1-c1ccccc1)/CSc1nnnn1-c1ccccc1  -4.4%
64. Cc1cc(=O)[nH]c(SCCOc2cccc(C(F)(F)F)c2)n1  -4.8%
65. COC(=O)c1cccc(S(=O)(=O)N2CCN(c3nc4ccccc4s3)CC2)c1  -5.4%
66. COc1cccc2c1nc(C)c1cc(C)oc12  -6.1%
67. CCOC(=O)N1CCC(NC(=O)CC(NS(=O)(=O)c2ccc(Cl)cc2)c2ccco2)CC1 (stereo not drawn)  -6.1%
68. CCCCc1ccc(CC(=O)O)cc1  -6.3%
69. CCOc1cc(C(=O)NCCOC)ccc1OC  -6.6%
70. CCSc1nnc(NC(=O)c2cnccn2)s1  -7%
71. O=C(Cc1nc2ccccc2[nH]1)NCc1ccco1  -7.1%
72. COc1cc(OC)cc(-n2nnnc2SCC(=O)N2CCCC2)c1  -7.2%
73. CCc1c(O)nc(SCC(=O)Nc2ccc(OC)cc2)n(C2CCCCC2)c1=O  -8.3%
74. CC1CCCN(c2ncnc3c2cnn3-c2ccccc2)C1 (stereo not drawn)  -9.4%
75. CC(C)CC(=O)Nc1ccccc1N1CCCC1  -9.5%
76. O=S(=O)(c1ccc(Br)s1)N1CCN(c2ccccc2)CC1  -10.8%
77. Cc1cc(NC(=O)c2c(-c3ccccc3Cl)noc2C)no1  -12.4%
78. O=C(CN1CCCCC1)Nc1ccccc1NC(=O)CN1CCCCC1  -13.4%
79. CCOCCCNC(=O)CSc1ccccc1  -13.6%
80. CCOc1ccc2nc(NCCNC(=O)C3CC3)c(C)cc2c1  -13.7%
81. Cn1ccnc1Sc1nnnn1-c1ccccc1  -14.7%
82. Cc1cc(C)c2cc(C#N)c(SCC(=O)NCC3CCCO3)nc2c1 (stereo not drawn)  -15.1%
83. COC(=O)Nc1ccc(NC(C)=O)cc1  -16%
84. CCCCSCCCNC(=O)CS(=O)Cc1nc(-c2cccc(C)c2)oc1C (stereo not drawn)  -17.4%
85. CCCc1nc(N2CCOCC2)c(C#N)c2c1CCCC2  -18.8%
86. Cc1ccc(CNC(=O)CN2CCN(Cc3ccc(C)cc3)C2=O)cc1  -20.9%
87. Cn1c2c(c(=O)n(C)c1=O)C(NC(=O)c1ccco1)(C(F)(F)F)C(=O)N2 (stereo not drawn)  -22.3%
88. O=C(CSc1nnc(SCc2ccc(Cl)cc2)s1)N1CCN(C(=O)c2ccco2)CC1  -25.8%
89. CCOc1ccc(N(CC(=O)N2CCc3ccccc32)S(=O)(=O)c2c(C)noc2C)cc1  -26.9%
90. CCCCc1ccc(-c2ccc(C)cc2O)nc1  -28.6%

With CCCc1nc(N2CCCC2)c(C#N)c2c1CCCC2 the cytotoxicity was 51.6% (active).
With CC(C)Cc1nc(N2CCOCC2)c(C#N)c2c1CCC2 the cytotoxicity was 74.1% (active).
In the case of O=C(CSc1c2c(nc3ccc(Cl)cc13)CCCC2)N1CCN(C(=O)c2ccco2)CC1, the cytotoxicity is reported as 106% (active).
With CCOC(=O)c1ccc(NC(=O)CN2CCc3ccccc3C2)cc1 the cytotoxicity was 57.6% (active).
In the case of O=C(CN1CCc2ccccc2C1)Nc1ccccc1N1CCCCCC1, the cytotoxicity is reported as 93.4% (active).
For COc1ccc(CCNc2nnc(Sc3nnnn3-c3ccccc3)s2)cc1OC, the cytotoxicity was 53.9% (active).
With CCCSc1nnc(Sc2nnnn2-c2ccccc2)s1 the cytotoxicity was 81% (active).
With Cc1ccc(NCC(O)C(O)C(O)CO)cc1C (stereo not drawn) the cytotoxicity was 53.3% (active).
In the case of COc1ccc(-n2nnnc2S(=O)(=O)CC(=O)N2CCCCC2)cc1, the cytotoxicity is reported as 76.4% (active).
With CCc1c(O)nc(SCC(=O)Nc2ccc(C)cc2)n(C2CCCCC2)c1=O the cytotoxicity was 51.2% (active).
In the case of CCn1c2ccccc2c2cc(Nc3cc(C)nc4ncnn34)ccc21, the cytotoxicity is reported as 64.5% (active).
With CCCCNC(=O)c1c(N)n(/N=C/c2ccccn2)c2nc3ccccc3nc12 the cytotoxicity was 50.5% (active).
In the case of Cc1cccc(-c2nc(CS(=O)CC(=O)NCCCSC3CCCCC3)c(C)o2)c1 (stereo not drawn), the cytotoxicity is reported as 56.1% (active).
